Bioassay records as filed in PubChem BioAssay.
Most compounds without a hit are left out; they make up all but 17% or so of the library.
ClpP mod = qHTS Assay for Activators of ClpP; actives 1.9% (n = 340,000); purified B. subtilis ClpP, FRET peptide cleavage, 20 min; ATP-dependent Clp protease proteolytic subunit (Bacillus subtilis (strain 168)), P80244; Potency, µM (series often up to 57.5 µM), without a hit: at the top dose activity change, negative = active; AID 651965, 2013; active = well fitted falling curve with a large enough effect; inconclusive = small, poorly fitted or top-dose-only effect; inactive = no such curve, though single readings can be large or run the other way; note: the source files actives as falling curves though it sought activators and does not explain the sign; nearly all actives have a fitted effect of over 65% in size
Target sequence (P80244 whole entry, looked up): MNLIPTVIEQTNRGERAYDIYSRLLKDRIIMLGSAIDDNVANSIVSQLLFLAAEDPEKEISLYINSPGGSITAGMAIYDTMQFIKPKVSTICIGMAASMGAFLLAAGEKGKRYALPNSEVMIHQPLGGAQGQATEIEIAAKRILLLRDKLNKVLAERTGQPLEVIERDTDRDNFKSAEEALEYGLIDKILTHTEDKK
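FRET quenching reversal measured ClpP activation: 10 microg/mL B. subtilis ClpP at pH 8 with the FRET-FV decapeptide, read at 430 nm after 320 nm excitation. The 20-min minus 0-min signal was scaled between DMSO/no-enzyme wells and ADEP (5.8 microM final).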
TDP1 inh = qHTS Assay for Inhibitors of Tyrosyl-DNA Phosphodiesterase (TDP1); actives 0.28% (n = 350,000); AID 485290, 2010; Potency, µM (doses to about 130 µM), for inactives: at the top dose activity change, negative = inhibition, most hits filed as inhibitors; recombinant TDP1, AlphaScreen DNA substrate cleavage; note: % is set by controls: 0 for no effect and ±100 for the full control effect; nearly all actives have a fitted effect of over 40% in size
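E. coli-derived human Tdp1, 1 nM final. Cpd preinc 15 min RT; substrate 15 nM final, 5 min RT; AS bead mix 10 ug/ml final, 10 min RT. Signal loss = tyrosine-FITC cleavage. No-enzyme wells = max signal.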
DT40 TDP1 no CPT = qHTS for Inhibitors of human tyrosyl-DNA phosphodiesterase 1 (TDP1): qHTS in cells in absence of CPT | actives 15% (n = 420,000) | Potency, µM (doses to about 46.2 µM), for inactives: at the top dose activity change, negative = growth inhibition, most hits filed as inhibitors | DT40 Tdp1-/- hTDP1 cells, no CPT, ATP luminescence, 48 h; note: % is set by controls: 0 for no effect and ±100 for the full control effect; nearly all actives have a fitted effect of over 55% in size
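Growth of hTDP1-complemented DT40 Tdp1-knockout cells is measured by ATP luminescence after at least 48 hr compound exposure at 37 °C, with DMSO substituting for the 20 nM CPT used in the parallel screen.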
TDP1 cell CPT = qHTS for Inhibitors of human tyrosyl-DNA phosphodiesterase 1 (TDP1): qHTS in cells in presence of CPT; chicken DT40 Tdp1-/-;hTDP1 cells + 20 nM CPT, ATP luminescence, 48 h; Potency, µM (titrated, usually from 46.2 µM), inactives show at the top dose activity change, negative = growth inhibition, hits mostly inhibitors; actives 12% (n = 420,000); AID 686979, 2013; note: % is set by controls: 0 for no effect and ±100 for the full control effect; nearly all actives have a fitted effect of over 55% in size
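Cell growth measured by CellTiter-Glo luminescence after a minimum 48 h, 37 C compound exposure with 20 nM CPT in Tdp1-knockout DT40 cells stably expressing hTDP1, seeded 400/well; qHTS titration format.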
* = called active by the depositor; u = inconclusive; x = no result shown; [ ] = remark or other dose. Unless noted, calls come from the whole dose curve; as a rule, active = well fitted curve in the direction sought with a large enough effect; inconclusive = small, poorly fitted or top-dose-only effect, or another doubt; inactive = no such curve, though single readings can be large; an effect the other way counts as inactive or inconclusive. Potency is the fitted concentration of half-maximal effect.

SMILES	ClpP mod	TDP1 inh	DT40 TDP1 no CPT	TDP1 cell CPT
CNC(=O)c1c(NC(=O)/C=C/c2ccccc2Cl)sc2c1CCC2	-0.5%	0.0%	-25.3%	-2.6%
Cc1ccc(NC(=O)CN(C)C(=O)CSc2ccc3c(c2)OCCO3)cc1	-0.2%	2.1%	4.5%	-11.4%
COc1cccc(OC)c1C(=O)Nc1ccc(Br)c(C(=O)c2ccccc2)c1	-1.2%	6.9%	16.4µM*	u
COC(=O)C1=C(C(=O)OC)[C@]2([C@H]3CC=CCN[C@@H](Cc4ccccc4)C(=O)N3Cc3ccccc3)C=C[C@H]1O2	1.2%	x	14.6µM*	18.4µM*
CCOC(=O)Cc1c(C)nc2c(-c3ccccc3)c(C)[nH]n2c1=O	28.2µM*	5.3%	u	-9.0%
CN(C)CCCN(C(=O)CCS(=O)(=O)c1ccccc1)c1nc2cc3c(cc2s1)OCO3	0.6%	1.2%	1.46µM*	1.3µM*
CC(=O)C1=C(c2ccccc2)N(C(C)=O)n2c(nnc2C2CCCCC2)S1	0.3%	2.6%	4.61µM*	u
Cc1ccc(F)c(S(=O)(=O)NC(=O)C2(C)CCN2C(=O)C2(c3ccc(Cl)cc3)CCC2)c1 (stereo not drawn)	-0.1%	x	u	16.4µM*
O=C(N/N=C/c1ccsc1)c1cc(-c2ccncc2)nc2ccccc12	-1.0%	6.3%	3.26µM*	3.66µM*
COc1ccccc1NC(=O)CCS(=O)(=O)c1ccc2nc(C)sc2c1	0.9%	2.6%	-27.0%	-19.5%
CS(=O)(=O)Nc1cccc(-c2nc(NCc3ccccc3)c3ccccc3n2)c1	x	x	-27.5%	u
Cc1ccc(-n2ncc3c(NCC(C)C)ncnc32)c(C)c1	-16.0%	2.6%	u	23.1µM*
O=c1c2ccccc2nc(CSc2nnnn2-c2ccccc2)n1-c1ccccc1Cl	1.0%	3.3%	u	u
Cc1cc(C(=O)CN2C(=O)NC(CCS(C)(=O)=O)C2=O)c(C)n1C1CC1 (stereo not drawn)	2.1%	2.1%	5.8µM*	18.4µM*
CCOC(=O)C1CCN(C(=O)c2cc3c(C)cc(C)cc3[nH]2)CC1	-3.6%	x	u	-19.6%
CC(C)Oc1ccc(NC(=O)Oc2ccccc2)cc1	0.4%	-4.1%	-28.0%	u
COc1cc(/C=C/C(=O)OCC(=O)Nc2ccc(C)c(S(=O)(=O)N3CCCCC3)c2)ccc1O	-1.3%	-1.1%	25.9µM*	u
CCc1nc(SCC(=O)N2c3ccccc3Sc3ccccc32)c2ccccc2n1	-2.7%	4.7%	14.6µM*	u
CCOc1ccc(C(=O)Nc2cc(-c3ccccc3)no2)cc1	-0.8%	6.1%	-26.7%	-26.1%
Cc1ccc(CNc2cc(C)nc3nc(-c4cccc(C)c4)nn23)cc1	-3.3%	7.7%	x	x
O=C1c2ccccc2-c2c1c1ccccc1c(=O)n2-c1ccccc1	-4.7%	x	11.6µM*	11.6µM*
CNC[C@@H](C)NC[C@@H](Cc1ccccc1)NCCc1ccccc1	-3.5%	x	4.61µM*	8.2µM*
CCc1nnc(NC(=O)C2Cc3ccccc3CN2S(=O)(=O)c2cccs2)s1 (stereo not drawn)	-1.0%	5.6%	u	-30.0%
COc1cccc(CNC(=O)Cc2c(C)c3cc4c(C)coc4cc3oc2=O)c1	4.7%	-4.7%	u	u
CS(=O)(=O)N(Cc1ccccc1)c1ccc(C(=O)Nc2ccccc2C(=O)O)cc1	-5.0%	x	-28.7%	-4.4%
SMILES	ClpP mod	TDP1 inh	DT40 TDP1 no CPT	TDP1 cell CPT
CCOc1ccc2[nH]c(=O)c(CN(Cc3cccs3)Cc3nnnn3C(C)(C)CC)cc2c1	-27.8%	2.1%	15.8µM*	16.4µM*
Cc1cc(C(=O)COc2ccc(F)cc2Br)c(C)n1C1CC1	-0.6%	-1.3%	10.3µM*	14.6µM*
CC(C)c1csc(CN2CCC(N3CCC(C(=O)N4CCOCC4)CC3)CC2)n1	x	1.2%	u	2.6%
COc1cc(CCNC(=O)CCCn2c(=O)c3cccn3c3cccnc32)cc(OC)c1OC	-22.2%	2.3%	-26.0%	u
C/C(N)=C(/C#N)C(=O)CSc1nc2ccccc2c(=O)n1-c1ccccc1C	-0.7%	-1.9%	u	u
CCOC(=O)c1cc(-c2ccc(OC)cc2)nn1-c1ccccc1C(=O)O	-1.9%	7.94µM*	14.4%	-9.9%
O=C(CC1NCCNC1=O)Nc1ccc(F)c(Cl)c1 (stereo not drawn)	0.8%	-1.9%	-16.4%	-7.2%
COc1ccccc1-c1nnc(C2CCN(S(=O)(=O)c3ccccc3)CC2)o1	-7.3%	6.4%	14.6µM*	u
Cc1nn(CC(=O)NCC(C)c2ccccc2)c(=O)c2cc3ccccc3n12 (stereo not drawn)	-19.4%	0.0%	-27.6%	-23.3%
Cc1cnc(SCC2CCCO2)nc1C1CCCN(C(=O)c2ccc(S(N)(=O)=O)cc2)C1 (stereo not drawn)	x	x	u	5.5%
COc1ccc(CN2C[C@@H](CO)O[C@@H](n3cnc4c(NC5CCC5)ncnc43)C2)cc1	0.1%	x	u	u
Cc1ccc(NC(=O)C2CCCN2S(=O)(=O)c2cccc3cccnc23)cc1 (stereo not drawn)	-1.3%	2.0%	u	u
CC(C)CCN1C(Nc2ccccc2)=NC[C@@H]1C	0.2%	x	u	-22.2%
O=C(NCC1CCOCC1)c1ccc(-c2ccc(F)c(F)c2)c2ccoc12	4.4%	x	10.3µM*	11.6µM*
Cc1cc(C)c2nc(NCCCNC(=S)NCCCN(C)C)c(C#N)cc2c1	u	0.0%	5.8µM*	5.8µM*
COc1ccc(-c2csc(NC(=O)c3ccoc3C)n2)cc1	x	5.5%	11.6µM*	-26.4%
CCOC(=O)c1[nH]c(C)c(CCC(=O)NCc2ccccc2Cl)c1C	1.7%	5.4%	u	u
COc1cnc(-c2ccccc2)nc1OC	x	7.2%	-9.0%	2.5%
Cc1ccccc1NC(=O)CSc1nnc(C2CC2)n1CC1CCCO1 (stereo not drawn)	-0.5%	10.8%	-0.1%	2.6%
C=CCC(=O)N(CC)CC1CCCN(CCc2cccc(F)c2)C1 (stereo not drawn)	-0.3%	2.1%	15.5%	-0.1%
O=C(Nc1nc(-c2cccc([N+](=O)[O-])c2)cs1)C(c1ccccc1)c1ccccc1	-3.6%	5.6%	u	u
CCCCN1C(=O)C(CC(=O)NCCCCc2ccccc2)CC(C(=O)N(C)C)=C1C (stereo not drawn)	-0.3%	x	u	-2.0%
O=C(N/N=C/c1ccccc1)c1n[nH]c2c1CCCC2	x	4.8%	u	u
COC(=O)C1=C(C)N(Cc2ccccc2)C(=NCc2cccc(C(F)(F)F)c2)N[C@H]1c1cccc(C(F)(F)F)c1	-11.8%	-0.1%	3.66µM*	3.26µM*
O=C(C1CCC(CNc2c(N3CCCCC3)c(=O)c2=O)CC1)N1CCc2ccccc2C1 (stereo not drawn)	-1.5%	3.1%	16.4µM*	u
Cc1ccc([C@@H]2CC(=O)[C@@H]3CN(S(=O)(=O)c4ccc(C)cc4)[C@H](c4ccc(Cl)cc4)C[C@@H]3N2S(=O)(=O)c2ccc(C)cc2)cc1	2.0%	x	u	7.3%
CCn1cc(C(=O)O)c(=O)c2cc(OC)ccc21	31.6µM*	8.8%	-9.8%	u
CCc1ccc(S(=O)(=O)/N=C2\C=C(NS(=O)(=O)c3ccccc3)C(=O)c3ccccc32)cc1	3.8%	x	-27.3%	u
